PubChem BioAssay AID977622 (Broad Institute, 2014)
The whole screen tested about 1,900 compounds, of which fewer than 10 were called active. Inconclusive results (about 39%) are left out.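 The calls were made as follows: active = Green signal of the normal strain falls at least twice as much as red signal of the resistant mutant, with overall culture growth loss under a set limit; inconclusive = no clear call, values can overlap the other calls; inactive = the rest.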 Only a sample is shown.

How the values were obtained:
[1] = wild-type E. coli growth inhibition versus h38 humanized strain – h38 mutant RFP, wild-type GFP, cherry-pick, dose response (AID 977622); conditions: activity change: E. coli mixed culture, total growth OD600 at 50 uM, at 50 µM
[2] = tested on: E. coli h38 humanized mutant ribosome RFP fluorescence, mixed culture, 24 h; assay: as above; conditions: h38 mutant RFP at 50 uM; at 50 µM

Structure (SMILES)	activity change [1] [%]	outcome [1]	activity change [2] [%]
COCc1[nH]nc2c1C(c1ccc3c(c1)OCO3)N(c1ccc(OC)cc1)C2=O (configuration not stated)	1.74	inactive	–
O=C(c1cc(COc2ccc(F)cc2F)on1)N1CCCC(c2ccccc2)C1 (configuration not stated)	5.17	inactive	-5.01
CCOC(=O)Cc1csc(SCC(=O)Nc2cc(C)ccc2OC)n1	-33.1	inactive	38.6
CC(=O)Nc1cccc(OCc2ccc([N+](=O)[O-])cc2)c1	-10.5	inactive	-23.9
CC(CCc1ccccc1)NC(=O)CNC(=O)COc1ccccc1 (configuration not stated)	-14.6	inactive	9.58
O=S(=O)(NOCc1ccc(Cl)cc1)c1ccc(Cl)cc1	-42.8	inactive	-52
O=C(c1cccc2ccccc12)C1CCCN(C(=O)CCc2cnccn2)C1 (configuration not stated)	-12	inactive	-5.75
C[C@@H]1CN([C@@H](C)CO)C(=O)c2cc(NC(=O)Nc3cccc4ccccc34)ccc2O[C@@H](C)CCCCO[C@H]1CN(C)C	-2.41	inactive	-18
C[C@]12C(=O)N(c3ccc(F)cc3)C(=O)N1[C@@H]1c3ccccc3OC[C@@H]1[C@H]2c1ccccc1	-20.2	inactive	-13.6
O=C(O)c1cccc2c1-c1ccc([N+](=O)[O-])cc1C2=O	-0.103	inactive	-6.27
COc1ccc([C@H]2C[C@H](O)C[C@@H](CCn3cc(-c4ccccc4)nn3)O2)cc1	-21.6	inactive	19.3
O=C(Nc1ccc(F)cc1)N1CCCCN2[C@@H](CO)[C@H](c3ccc(-c4ccncc4)cc3)[C@@H]2C1	12	inactive	-0.029
Cc1ccccc1S(=O)(=O)N1C[C@H]2CON(C)[C@H]2C[C@H]1c1cccc(-c2ccc(C#N)cc2)c1	-28.1	inactive	-10.7
CC(=O)Nc1cccc(OCCCOc2cccc([N+](=O)[O-])c2)c1	-16.8	inactive	44.4
Nc1[nH]c(C(=O)c2ccccc2)c(-c2ccc3c(c2)OCO3)c1C(=O)NCCc1c[nH]c2ccccc12	-18.1	inactive	-20.2
Cc1ccc2nc(-c3ccc(Cl)cc3)c(Cc3ccccc3C(F)(F)F)n2c1	-10.5	inactive	37.7
CC(C)n1nnnc1C1c2ccccc2C(=O)N1CCOc1ccccc1 (configuration not stated)	-14.1	inactive	-9.39
Cc1occc1-c1nnc(SCC(=O)Nc2nc(-c3ccccc3)cs2)o1	-4.96	inactive	8.71
O=C(O)CC(CC(=O)Nc1ccc2ccccc2n1)c1ccccc1 (configuration not stated)	-7.83	inactive	7.39
CCOC(=O)c1cccc(OC(=O)CCNC(=O)c2ccc(Cl)cc2)c1	-36.4	inactive	-3.29
C[C@H]1CN([C@@H](C)CO)C(=O)CCCn2nncc2CO[C@@H]1CN(C)Cc1ccccc1C(F)(F)F	-28.1	inactive	-45.2
Cn1nc(C(=O)Nc2cccc(S(=O)(=O)N3CCCCC3)c2)c2ccccc2c1=O	-5.66	inactive	-3.97
O=S1(=O)N[C@H](Cc2ccccc2)COc2cc(N3CCSCC3)ccc21	-14.3	inactive	12
CN(CCOc1ccccc1)S(=O)(=O)c1ccccc1C#N	-20.9	inactive	–
CN(C)S(=O)(=O)c1cccc(C(=O)OCC(=O)c2ccc3c(c2)NC(=O)CO3)c1	-6.04	inactive	–

Structure (SMILES)	activity change [1] [%]	outcome [1]	activity change [2] [%]
O=C(COC(=O)C1CC2C=CC1C2)Nc1ccc([N+](=O)[O-])cc1 (configuration not stated)	-15.1	inactive	-8.7
C[C@@H]1CN([C@@H](C)CO)C(=O)CCCn2nncc2CO[C@H]1CN(C)C(=O)Nc1cccc(C(F)(F)F)c1	-2.42	inactive	-7.01
Fc1cccc(Cc2c(-c3ccco3)nc3c4ccccc4ccn23)c1	3.21	inactive	15.9
O=C(c1ccccc1)C1Oc2ccccc2C2CC(c3cccs3)=NN12 (configuration not stated)	-7.77	inactive	46.5
C=CCSc1cc(C)nc2c(-c3ccccc3)c(C)nn12	-4.42	inactive	-3.25
Cc1cc(C)c(OCC(=O)OCC(=O)N2CCc3ccccc3C2)c(C)c1	-18.4	inactive	-19.1
Cc1noc(C)c1NC(=O)Nc1ccc2c(c1)C(=O)N([C@H](C)CO)C[C@H](C)[C@H](CN(C)C(=O)Nc1ccc3c(c1)OCO3)OCCCC[C@@H](C)O2	-29.4	inactive	-22.3
COc1ccccc1NC(=O)CSc1nccn1Cc1ccc(F)cc1	-34.2	inactive	-43.9
COc1cc2ccccc2cc1C(=O)NCC(c1cccs1)N(C)C (configuration not stated)	-20.3	inactive	10.8
COc1cccc(NC(=O)N(C)C[C@H]2Oc3ncc(C#Cc4cccnc4)cc3C(=O)N([C@H](C)CO)C[C@H]2C)c1	-8.41	inactive	-2.54
O=C(O)CC(CC(=O)Nc1ccc(Oc2ccccc2)cc1)c1ccccc1 (configuration not stated)	-38.6	inactive	-21.4
Cc1onc(-c2ccccc2Cl)c1C(=O)N1CCN(Cc2ccc3c(c2)OCO3)CC1	-18.8	inactive	-29.8
Cc1cc(C)nc(SCCC(=O)Nc2ccccc2Cl)n1	–	inactive	4.04
C=CCNc1ccc2c(c1)OC[C@H](CC(C)C)NS2(=O)=O	-16.5	inactive	-12.1
CCCCCCCNC(=O)c1ccc(N2CCC3(CC2)OCCO3)c([N+](=O)[O-])c1	-71.7	inactive	33.2
CCn1nc(C)cc1C(=O)N1CCCC(C(=O)c2ccc3ccccc3c2)C1 (configuration not stated)	-3.63	inactive	3.47
CSc1ccccc1C(=O)NCCc1ccc(S(=O)(=O)N2CCCCC2)cc1	-6.73	inactive	–
CCOc1ncccc1C(=O)OCC(=O)NCCCc1ccccc1	-34.2	inactive	13.1
Cn1cc(CN2CCCC(C(=O)Nc3cccc(-c4cc5ccccc5[nH]4)c3)C2)cn1 (configuration not stated)	-25.9	inactive	-29
COc1ccccc1CC(=O)NCCCc1ccccc1	0.195	inactive	28.9
CN1C(=O)c2cc(NC(=O)c3cccc(F)c3)ccc2OC[C@H]2O[C@@H](CC(=O)NCC3CCCCC3)CC[C@@H]21	-45.8	inactive	-19.3
C[C@H](CO)N1C[C@H](C)[C@H](CN(C)C(=O)Nc2ccc(F)cc2)Oc2c(NC(=O)Nc3ccccc3)cccc2C1=O	-24.1	inactive	16.4
O=C(Nc1c(S(=O)(=O)c2ccc(Cl)cc2)csc1Br)c1ccccc1Cl	9.68	inactive	8.46
O=C(CCc1nc2ccccc2s1)OCC(=O)c1ccccc1	6.3	inactive	-0.655
Cc1ccc2nc(N(CCN(C)C)C(=O)C3CCN(S(=O)(=O)c4cccs4)CC3)sc2c1	-21.5	inactive	–

Structure (SMILES)	activity change [1] [%]	outcome [1]	activity change [2] [%]
Cc1cccc(-c2ccc([C@@H]3[C@@H](CO)N4CCCCN(S(=O)(=O)c5ccccc5C)C[C@@H]34)cc2)c1	-8.54	inactive	21
COc1ccc(C#Cc2ccc([C@H]3[C@@H](CO)N4CCCCN(C(=O)Nc5cccc(F)c5)C[C@H]34)cc2)cc1	-17.6	inactive	73.7
Cc1cc(C)n(CC(O)COc2ccc3ccccc3c2)n1 (configuration not stated)	4.91	inactive	10.9
N#Cc1nc(COc2cccc(Cl)c2)oc1N1CCCC1	-6.55	inactive	–
COc1ccc(CC(=O)NCc2csc(-c3cccs3)n2)cc1OC	-8.86	inactive	-8.02
Cc1ccc(-n2c(SCC(N)=O)nnc2-c2cnccn2)cc1	-6.07	inactive	-24.8
COc1ccc(C)c2sc(N(CCN(C)C)C(=O)c3ccc(S(=O)(=O)N(C)c4ccccc4)cc3)nc12	-16.8	inactive	11
CCCc1nc2ccc(Br)cn2c1Cc1cccc(Cl)c1	-8.44	inactive	4.58
CS(=O)(=O)c1ccc(Cl)c(NC(=O)COC(=O)c2c(Cl)cccc2Cl)c1	-7.03	inactive	-3.81
COc1ccc(Cc2c(-c3cccc(Cl)c3)nc3ccc(Cl)cn23)c(C)c1	-9.93	inactive	1.24
OC1CCN(c2c3c(nc4cc(-c5cccc(F)c5)nn24)CCCC3)CC1	-19	inactive	-5.04
CN(Cc1ccccc1NS(=O)(=O)c1ccc(Cl)cc1)C1CCCCC1	4.68	inactive	25.7
O=C1c2ccccc2CSc2c(O)cccc21	-41.7	inactive	-51.2
CCN(CC)CCNC(=O)c1cc2cc3ccc(OC)cc3nc2o1	-17.2	inactive	-1.99
C[C@H](CO)N1C[C@H](C)[C@@H](CN(C)C(=O)CCCN(C)C)OCCCC[C@H](C)Oc2ccc(NC(=O)Nc3cccc4ccccc34)cc2C1=O	1.54	inactive	-2.48
COc1ccccc1NC(=O)COC(=O)Cc1c[nH]c2ccccc12	-29.2	inactive	-34.7
NC(=O)c1ccsc1NC(=O)COC(=O)Cc1ccc(F)cc1	-13.5	inactive	-23.2
COc1cccc(C(=O)Nc2nnc(S(=O)(=O)N(C)Cc3ccccc3)s2)c1	-30.6	inactive	-13.1
Cc1noc(C)c1NC(=O)Nc1ccc2c(c1)C(=O)N([C@H](C)CO)C[C@@H](C)[C@@H](CN(C)C(=O)Nc1ccc3c(c1)OCO3)OCCCC[C@@H](C)O2	-6.3	inactive	-16.3
CC(NC(=O)c1c(N)[nH]c(C(=O)c2ccccc2)c1-c1ccccc1Br)c1cccc2ccccc12 (configuration not stated)	-15.6	inactive	41.2
COC(=O)CN1C(=S)N(c2ccc(F)cc2)C(=O)C1CC(=O)Nc1ccc(F)cc1 (configuration not stated)	-1.47	inactive	-5.83
COc1cc(OC)cc(C(=O)N[C@H](C(=O)OCC(=O)Nc2ccc(F)c(F)c2F)C(C)C)c1	-1.83	inactive	-9.06
O=C(NCc1ccccc1)c1ccc(-c2cn[nH]c2)c2ccoc12	-21.8	inactive	-23.8
CCC(=O)Nc1nc2c(OC)ccc(OC)c2s1	–	inactive	-14.1
O=C(Nc1cccc(Cl)c1)N1C[C@@H]2[C@H](c3ccccc31)[C@@H](CO)N2C(=O)c1cccnc1	7.11	inactive	2.16
